Screens deposited in PubChem by National Center for Advancing Translational Sciences (NCATS).
nsP2pro primary – inhibitors of chikungunya virus nsP2 protease; Q8JUX6; FRET peptide cleavage, nsP2pro, fluorescence 1 h; Potency, µM (top dose mostly 24.9 µM), without a hit: top-dose activity change, negative = inhibition, most hits filed as inhibitors; actives 1.1% (n = 31,000); AID 1964107; also: nearly all actives have a fitted effect of over 60% in size
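Purified recombinant nsP2pro (150 nM final) in 10 mM Tris-HCl pH 8.0 with 0.01% Tween 20 was preincubated 15 min at room temperature with compound (7 concentrations, up to 25 uM). FRET peptide 2 substrate (2.5 uM final) was then added; fluorescence was read after 1 h.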
CHIKV nsP2 cell – inhibits CHIKV nsP2 protease in cells | actives 10% (n = 450) | shares compounds with nsP2pro primary | cell-based CHIKV nsP2 protease reporter assay | Potency, µM (titrated, usually from 51.1 µM), without a hit: at the highest dose activity change, negative = inhibition, actives largely listed as inhibitors; also: nearly all actives have a fitted effect of over 70% in size
Target sequence (Q8JUX6 220-798 limits assumed): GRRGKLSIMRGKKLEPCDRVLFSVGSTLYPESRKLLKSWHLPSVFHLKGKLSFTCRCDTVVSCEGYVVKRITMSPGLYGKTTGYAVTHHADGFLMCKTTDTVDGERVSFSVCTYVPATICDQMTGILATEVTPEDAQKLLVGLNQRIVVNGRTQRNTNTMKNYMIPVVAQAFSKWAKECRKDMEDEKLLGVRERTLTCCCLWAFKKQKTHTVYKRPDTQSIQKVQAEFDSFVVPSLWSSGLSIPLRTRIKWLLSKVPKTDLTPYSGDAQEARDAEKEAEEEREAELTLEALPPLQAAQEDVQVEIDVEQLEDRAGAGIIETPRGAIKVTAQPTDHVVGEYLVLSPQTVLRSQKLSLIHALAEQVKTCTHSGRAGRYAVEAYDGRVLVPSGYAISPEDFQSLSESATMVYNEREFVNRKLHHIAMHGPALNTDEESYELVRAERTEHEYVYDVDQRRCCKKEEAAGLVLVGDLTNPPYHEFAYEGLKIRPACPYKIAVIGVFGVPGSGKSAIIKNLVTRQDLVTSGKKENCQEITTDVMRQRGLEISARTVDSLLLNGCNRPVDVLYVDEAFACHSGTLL
CHIKV NSP2 FL – inhibits full-length CHIKV NSP2 enzyme; shares compounds with nsP2pro primary; Full-length CHIKV NSP2 protease enzymatic counterscreen; Potency, µM (doses to about 50.7 µM), inactives show top-dose activity change, negative = inhibition, actives largely listed as inhibitors; actives 39% (n = 410); AID 1964101; also: nearly all actives have a fitted effect of over 65% in size
Furin counter – selectivity counter-screen for CHIKV nsP2 protease inhibitors: human furin | AID 1964102 | shares compounds with nsP2pro primary | Recombinant human furin enzymatic counterscreen, fluorogenic substrate | Potency, µM (doses to about 50.6 µM), for inactives: at the highest dose activity change, negative = inhibition, most hits filed as inhibitors | actives 6% (n = 410)
NS23 peptide cs – nsP2pro inhibition on native NS2/3 peptide substrate; shares compounds with nsP2pro primary; Purified CHIKV nsP2 protease, endogenous NS2/3 peptide cleavage; Potency, µM (series often up to 51 µM), without a hit: top-dose activity change, negative = inhibition, hits mostly inhibitors; actives 34% (n = 410); also: nearly all actives have a fitted effect of over 55% in size
Papain counter – papain protease inhibition, counterscreen for nsP2pro inhibitors; purified papain protease activity, enzymatic inhibition; Potency, µM (highest dose often 51 µM), without a hit: at the top dose activity change, negative = inhibition, most hits filed as inhibitors; AID 1964104; actives 5% (n = 410); shares compounds with nsP2pro primary
nsP2pro conf qHTS – CHIKV nsP2 protease inhibition, confirmatory qHTS. actives 43% (n = 410). shares compounds with nsP2pro primary. CHIKV nsP2 protease enzymatic activity, qHTS. AID 1964105. Potency, µM (series often up to 25.5 µM), without a hit: at the highest dose activity change, negative = inhibition, usual class: inhibitors; also: nearly all actives have a fitted effect of over 75% in size
HCV NS3 4A cs – HCV NS3/4A protease inhibition, counterscreen; shares compounds with nsP2pro primary; HCV NS3/4A protease biochemical counterscreen; Potency, µM (top dose mostly 50.9 µM), usual class: inhibitors; actives 20% (n = 410); also: nearly all actives have a fitted effect of over 55% in size
An asterisk follows results filed as active; [ ] = another dose, or the depositor's remark. This excerpt belongs to a sample that is enriched for hits. Calls follow the shape of the full dose curve. % is scaled to controls: 0 for no effect and ±100 for the full control effect; potency is read from the fitted curve at half-maximal effect.

For CC(=O)Nc1sc2c(c1-c1ccccc1F)CCNC2 the results were nsP2pro primary -3%.
CC(C)C[C@H](NC(=O)OCc1ccccc1)C(=O)N[C@@H](CC1CCNC1=O)C(O)S(=O)(=O)O (some centres undefined) was read as nsP2pro primary -24%.
COc1ncc(Nc2ncc([C@@H](C)N3CCN(S(C)(=O)=O)CC3)cc2-c2nc(C)nc(N)n2)cc1F was read as nsP2pro primary inconclusive, CHIKV nsP2 cell 113%, CHIKV NSP2 FL 0%, Furin counter -17%, NS23 peptide cs 1%, Papain counter inconclusive, nsP2pro conf qHTS -5% and HCV NS3 4A cs inactive.
`CC/C(=C(/c1ccc(O)cc1)c1ccc(OCCNC)cc1)c1ccccc1` gave nsP2pro primary 65%.
For CN(C)Cc1nnc(C2CC(NC(=O)c3cc(-c4ccsc4)n[nH]3)C2)n1C (centres undefined) the results were nsP2pro primary -1%.
`COc1ccccc1C(c1c(O)cc(C)n(Cc2ccco2)c1=O)N1CCCCC1` (centres undefined) gave nsP2pro primary -21%.
For Cc1cc2nc3n(c(=O)c2n1CC(=O)NC1CCc2ccccc21)CCCCC3 (centres undefined) the results were nsP2pro primary 0%.
CCCCN(C)C(=O)Cn1nc(-c2ccncc2)ccc1=O was read as nsP2pro primary 4%.
`CC(=O)Nc1ccc(S(=O)(=O)Nc2ccc([N+](=O)[O-])cc2)cc1` gave nsP2pro primary -6%.
`CNc1cc(C2CC(NC(=O)COc3ccc(Cl)cc3C)C2)nc(N)n1` (centres undefined) gave nsP2pro primary -27%.
Cc1nn(-c2ccccn2)c(C)c1[C@@H]1C=C[C@@H](NC(=O)NC(C)C)C1 was read as nsP2pro primary 10µM*, CHIKV nsP2 cell inconclusive, CHIKV NSP2 FL 19µM*, Furin counter -8%, NS23 peptide cs inconclusive, Papain counter -5%, nsP2pro conf qHTS 13µM* and HCV NS3 4A cs 13µM*.
Screening O=C1COCC2(CN(CCC(F)(F)F)C2)CN1Cc1cccc(OC(F)(F)F)c1 returned nsP2pro primary -5%[39.2 µM].
Screening C=C(C)C(O)COc1ccc(CC(=O)O)cc1 (centres undefined) returned nsP2pro primary -2%.
`C=C1C(=O)O[C@@H]2C[C@@H](C)[C@]34C[C@]5(C(=O)O[C@H]6CC(C)=C([C@H](C)CCCO)[C@H](OC(=O)C(C)CC)[C@H]65)[C@@H](C(C)=C3C[C@@H]12)[C@H]4OC(C)=O` (some centres undefined) gave nsP2pro primary 13%[10 µM].
CC(C)c1cc2c(c(O)c1O)[C@@]13CCCC(C)(C)C1[C@@H](O)[C@@H]2OC3=O (some centres undefined) was read as nsP2pro primary 6.1µM*, CHIKV nsP2 cell 20%[33.5 µM], CHIKV NSP2 FL inconclusive, Furin counter -6%[33.5 µM], NS23 peptide cs inconclusive, Papain counter -9%[33.5 µM], nsP2pro conf qHTS 6.2µM* and HCV NS3 4A cs inactive.
Cc1sc2c(c1C)c(=O)n(Cc1ccccc1)c(=O)n2Cc1ccc(F)cc1 was read as nsP2pro primary -13%.
O=C1COc2c(CCNCCN(C(=O)CCNCCc3ccc(Cl)c(Cl)c3)C3CCCCC3)ccc(O)c2N1 was read as nsP2pro primary 47%.
`Cc1ccccc1-c1noc(-c2cccnc2NCc2ccco2)n1` gave nsP2pro primary -28%.
O=C1Nc2ccccc2/C1=C/c1cc(Cl)c(O)c(Cl)c1 was read as nsP2pro primary inactive.
O=c1oc2c3c(ccc2c2ccccc12)OCN(Cc1ccc(Cl)cc1)C3 was read as nsP2pro primary inconclusive, CHIKV nsP2 cell 206%, CHIKV NSP2 FL inconclusive, Furin counter inconclusive, NS23 peptide cs inconclusive, Papain counter -4%, nsP2pro conf qHTS 4.5µM* and HCV NS3 4A cs inactive.
